Bioassay records as filed in PubChem BioAssay.
An excerpt weighted towards active compounds, which were near 11% of everything screened.
L3MBTL1 block – inhibitors of human L3MBTL1. Q9Y468. AlphaScreen L3MBTL1–H3K9me1 peptide binding. Potency, µM (doses to about 57.1 µM), for inactives: top-dose activity, negative = inhibition, most hits filed as inhibitors. hit rate 0.66% among 230,000. AID 485360; note: potency is the fitted concentration of half-maximal effect; % is set by controls: 0 for no effect and ±100 for the full control effect; nearly all actives have a fitted effect of over 60% in size
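Read-out is AlphaScreen signal from streptavidin donor and nickel chelate acceptor beads (10 ug/mL final each) bridging L3MBTL1 (50 nM) and biotinylated K9-monomethylated H3(1-15) peptide (75 nM), after 30 min compound exposure at room temperature.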
HP1b binding inh – inhibitors of HP1-beta chromodomain binding to methylated histone tails | P83916 | AlphaScreen HP1-beta / biotin-H3K9me3 peptide binding | Potency, µM (series often up to 114 µM), for inactives: at the highest dose activity change, negative = inhibition, hits mostly inhibitors | hit rate 0.56% among 390,000 | AID 540317; note: potency is the fitted concentration of half-maximal effect; nearly all actives have a fitted effect of over 70% in size
Target sequence (P83916 whole entry, looked up): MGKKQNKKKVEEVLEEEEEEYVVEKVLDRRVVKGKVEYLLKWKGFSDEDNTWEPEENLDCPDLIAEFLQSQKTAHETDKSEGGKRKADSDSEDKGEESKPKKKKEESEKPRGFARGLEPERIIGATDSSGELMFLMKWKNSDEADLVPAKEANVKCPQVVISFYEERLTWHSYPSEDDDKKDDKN
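Compound inhibition of the preformed complex between 50 nM HP1-beta and 50 nM biotinylated H3K9me3 peptide was read by AlphaScreen. Buffer was PBS pH 7.4 with 0.01% Tween-20. Incubations ran 30 min at room temperature, with 10 ug/mL donor/acceptor beads.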
BAZ2B inh – blocks human BAZ2B; Q9UIF8; AlphaScreen BAZ2B-H3K14Ac peptide displacement; Potency, µM (doses to about 114 µM), for the others: at the highest dose activity change, negative = inhibition, most hits filed as inhibitors; hit rate 4.4% among 360,000; AID 504333; note: potency is the fitted concentration of half-maximal effect; % is set by controls: 0 for no effect and ±100 for the full control effect; nearly all actives have a fitted effect of over 60% in size
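BAZ2B 50 nM plus b-H3(5-23)K14Ac 50 nM, PBS pH 7.4/0.01% Tween-20, 30 min RT; compound added (max 110 uM), 30 min RT; streptavidin donor/Ni-chelate acceptor beads 10 ug/mL final, 20 min dark; AlphaScreen read.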
PI5P4Ka inh – inhibitors of human PI5P4K alpha; P48426; PI5P4Kalpha enzyme, ADP-Glo luminescence, 60 min; active compounds read low; max response, %; hit rate 1.2% among 330,000; active = max response of -50% or lower; inconclusive = between -30% and -50%; inactive = -30% or higher; note: value at the top dose of about 77 µM; % is set by controls: 0 for no effect and ±100 for the full control effect
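Compounds were pin-transferred onto PI5P4Kalpha and substrate in HEPES pH 7.4 buffer with EGTA, CHAPS and 5% DMSO. ATP (5 microM final) started the reaction, which ran 60 minutes at room temperature before ADP-Glo detection.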
G9a inh – inhibitors of human histone lysine methyltransferase G9a; Q96KQ7; G9a H3K9 monomethylation, AlphaScreen, 2 h; Potency, µM (series often up to 102 µM), without a hit: at the highest dose activity, negative = inhibition, hits mostly inhibitors; hit rate 8.8% among 350,000; AID 504332; note: potency is the fitted concentration of half-maximal effect; % is set by controls: 0 for no effect and ±100 for the full control effect; nearly all actives have a fitted effect of over 75% in size
Target sequence (Q96KQ7 913-1193 limits assumed): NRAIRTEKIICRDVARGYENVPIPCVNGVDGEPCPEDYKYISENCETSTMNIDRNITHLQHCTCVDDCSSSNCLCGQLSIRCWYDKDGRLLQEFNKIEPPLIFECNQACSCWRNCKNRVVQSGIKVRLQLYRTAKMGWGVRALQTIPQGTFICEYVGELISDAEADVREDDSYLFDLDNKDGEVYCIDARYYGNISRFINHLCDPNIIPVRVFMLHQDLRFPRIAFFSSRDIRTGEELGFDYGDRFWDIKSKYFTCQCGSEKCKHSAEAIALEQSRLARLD
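Step 1: enzyme (final 20 nM) with compound, 15 min RT. Step 2: substrate peptide 500 nM and SAM 20 uM, 2 h RT. Step 3: anti-H3K9me1 antibody and AlphaScreen beads, 10 min, then plate read.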
JMJD2A Tudor inh – JMJD2A Tudor domain (human) inhibition | AlphaScreen JMJD2A-Tudor / H3K4me3 peptide binding | Potency, µM (doses to about 114 µM), for the others: top-dose activity change, negative = inhibition, most hits filed as inhibitors | hit rate 4.4% among 390,000; note: potency is the fitted concentration of half-maximal effect; % is set by controls: 0 for no effect and ±100 for the full control effect; nearly all actives have a fitted effect of over 50% in size
Numbers without * were called inactive; [ ] = dose if it differs, or a comment. Unless noted, calls come from the whole dose curve; as a rule, active = well fitted inhibition curve with a large enough effect; inconclusive = small, poorly fitted or top-dose-only effect; inactive = no such curve, though single readings can be large or run the other way.

For COc1cccc(CN2CCN(Cc3ccccc3C(F)(F)F)CC2)c1 the results were L3MBTL1 block -11%, HP1b binding inh 20µM*, BAZ2B inh 25µM*, PI5P4Ka inh -2, G9a inh 4.5µM* and JMJD2A Tudor inh 28µM*.
`Cc1cccc(OCC(=O)Nc2ccccc2OCc2cc(=O)n3ccccc3n2)c1` gave HP1b binding inh 20%[57 µM], BAZ2B inh 8%, G9a inh -2%[59 µM] and JMJD2A Tudor inh -1%.
Cc1cc(O)c(C(=O)/C=C/c2ccccc2)c(=O)o1 was read as HP1b binding inh -10%, BAZ2B inh -28%, PI5P4Ka inh -50*, G9a inh inconclusive and JMJD2A Tudor inh -32%.
Screening CSCC[C@H](NC(=O)N1CCn2c1nc1ccccc12)C(=O)N[C@H](Cc1ccccc1)C(=O)O returned HP1b binding inh 21%, BAZ2B inh inconclusive, PI5P4Ka inh 4, G9a inh -4%[12.7 µM] and JMJD2A Tudor inh inconclusive.
`Cc1sc2ncn(CC(=O)N3CCN(c4ccccc4F)CC3)c(=O)c2c1S(=O)(=O)N1CCN(c2ncccn2)CC1` gave HP1b binding inh 44%, BAZ2B inh -1%, G9a inh 7%[59 µM] and JMJD2A Tudor inh -6%.
Screening CC(C)CC(=O)N1CCN(c2ccc([N+](=O)[O-])c(NCc3ccccc3)c2)CC1 returned HP1b binding inh inconclusive, PI5P4Ka inh -3 and JMJD2A Tudor inh 50µM*.
Screening O=C1CCCc2cc(S(=O)(=O)NCC3CCC(C(=O)NCc4ccccc4Cl)CC3)ccc2N1 (stereo not given) returned HP1b binding inh 17%, BAZ2B inh -8%, G9a inh 19%[59 µM] and JMJD2A Tudor inh -10%.
For O=C(COC(=O)/C=C/c1ccco1)NCc1ccc2c(c1)OCO2 the results were L3MBTL1 block -4%, HP1b binding inh 0%, BAZ2B inh 71µM*, PI5P4Ka inh -28, G9a inh 56µM* and JMJD2A Tudor inh -19%.
O=C1c2ccccc2NC(c2ccccc2O)N1Cc1ccco1 (stereo not given) was read as HP1b binding inh 4%[57 µM] and JMJD2A Tudor inh -8%[57.1 µM].
O=C(c1ccco1)N1CCN(C(=O)c2cnn(-c3ccc(Cl)cc3)c2C2CCNCC2)CC1 was read as HP1b binding inh 38%, BAZ2B inh -5%, PI5P4Ka inh 9, G9a inh 71µM* and JMJD2A Tudor inh -10%.
For COc1ccccc1CC(=O)NNS(=O)(=O)c1ccccc1[N+](=O)[O-] the results were L3MBTL1 block 2%, HP1b binding inh 7%, BAZ2B inh 4%, PI5P4Ka inh 1, G9a inh 24% and JMJD2A Tudor inh -18%.
`O=C(CN1C(=O)COc2ccc(S(=O)(=O)N3CCCC3)cc21)N1CCN(c2ccc(Cl)cc2)CC1` gave HP1b binding inh 52%, BAZ2B inh 15%, G9a inh 26%[59 µM] and JMJD2A Tudor inh -22%.
For COc1ccc(OCCn2cc(C(=O)c3ccco3)c3ccccc32)cc1 the results were HP1b binding inh 24%, BAZ2B inh -24%, G9a inh -37%[59 µM] and JMJD2A Tudor inh -29%.
Screening COc1ccc(-c2ccc(OC)c([C@H]3[C@H]4C=CC[C@@H](C)[C@@H]4C(=O)N3Cc3ccccc3)c2)cc1OC returned HP1b binding inh -18%, BAZ2B inh -33%, PI5P4Ka inh -16, G9a inh -16%[59 µM] and JMJD2A Tudor inh 40µM*.
For CCc1ccccc1NC(=O)CCS(=O)(=O)c1ccc(OC)cc1 the results were HP1b binding inh inconclusive, BAZ2B inh inconclusive, PI5P4Ka inh -10, G9a inh 14µM* and JMJD2A Tudor inh 89µM*.
For COc1cccc2cc(C(=O)N3C(C)CCCC3C)c(=O)oc12 (stereo not given) the results were L3MBTL1 block -5%, HP1b binding inh 8%, BAZ2B inh 14%, PI5P4Ka inh -2, G9a inh 7%[59 µM] and JMJD2A Tudor inh -5%.
Cc1cc(=O)oc2cc(OCC(=O)N3CCCC3)ccc12 was read as L3MBTL1 block 9%, HP1b binding inh 30%, PI5P4Ka inh 1 and JMJD2A Tudor inh -6%.
